Measurements from PubChem BioAssay (NCI).
About 79,000 compounds went through this panel and 15% of them were active in at least one assay; those are over-represented in the sample as a whole. Activity calls are given as the source filed them. Cut-off read from the data, not from the text of the source: active = growth inhibition above about 70%; inactive = the rest.

Key:
[1] = NCI Yeast Anticancer Drug Screen. Data for the wt1 strain (AID 149);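 note: 0% = growth of vehicle-treated wt1 cultures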; conditions: S. cerevisiae wt1 strain (SPY 50644) growth inhibition, active compounds read high
How it was run: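 Compounds are added to wt1 yeast cultures. Growth is then measured. Inhibition is expressed relative to vehicle-treated controls.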

[2] = NCI Yeast Anticancer Drug Screen. Data for the rad50EPP+ strain (AID 151);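 note: 0% = growth of vehicle-treated control cultures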; conditions: S. cerevisiae rad50 mutant strain, active compounds read high
How it was run: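 Vehicle-normalised growth inhibition; rad50EPP+ yeast strain, altered in DNA damage repair, compound-treated.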

[3] = NCI Yeast Anticancer Drug Screen. Data for the rad50 strain (AID 155);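 note: 0% = growth of vehicle-only cultures of the same strain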; conditions: S. cerevisiae rad50 strain growth inhibition, active compounds read high
How it was run: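 Inhibition values express reduced yeast growth in compound-treated cultures relative to vehicle-treated controls.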

[4] = NCI Yeast Anticancer Drug Screen. Data for the mec2-1 strain (AID 157); conditions: S. cerevisiae mec2-1 strain, active compounds read high
How it was run: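 Mutant yeast (mec2-1) grown with compound; growth inhibition relative to vehicle control reported.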

[5] = NCI Yeast Anticancer Drug Screen. Data for the rad14 strain (AID 159);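 note: 0% = growth of vehicle-treated control cultures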; conditions: S. cerevisiae rad14 strain growth inhibition, active compounds read high
How it was run: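 A mutant yeast strain defective in DNA damage repair is treated with compound; inhibition of its growth is scored against untreated, vehicle-exposed cultures.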

[6] = NCI Yeast Anticancer Drug Screen. Data for the CLN2oe strain (AID 163);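 note: 0% = growth of vehicle-only control cultures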; conditions: S. cerevisiae CLN2oe strain, active compounds read high
How it was run: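 Compounds are applied to yeast harbouring a defined cell-cycle control change; reduced growth compared with vehicle-treated controls gives the value.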

[7] = NCI Yeast Anticancer Drug Screen. Data for the cln2 rad14 strain (AID 165);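 note: 0% = growth equal to vehicle treated cultures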; conditions: S. cerevisiae cln2 rad14 strain, active compounds read high
How it was run: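 Readout is yeast growth inhibition versus vehicle-treated controls, using a strain with cln2 and rad14 alterations exposed to compound.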

[8] = NCI Yeast Anticancer Drug Screen. Data for the bub3 strain (AID 167); conditions: S. cerevisiae bub3 mutant strain, active compounds read high
How it was run: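 Steps: expose the mutant yeast strain to compound; grow alongside vehicle-treated cultures; measure growth; express inhibition against the vehicle cultures.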

[9] = NCI Yeast Anticancer Drug Screen. Data for the wt2 strain (AID 169);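 note: 0% = growth of vehicle-treated yeast cultures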; conditions: S. cerevisiae wt2 strain growth inhibition, active compounds read high
How it was run: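 Against vehicle-treated controls, the growth of yeast exposed to each compound was compared, and the inhibition was recorded.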

[10] = NCI Yeast Anticancer Drug Screen. Data for the mlh1 strain (AID 171);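 note: 0% = growth of vehicle-treated control cultures of the same strain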; conditions: S. cerevisiae mlh1 strain growth inhibition, active compounds read high
How it was run: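 Measured: yeast growth. Reference: vehicle-treated controls. Organism: strain with a defined alteration affecting DNA damage repair or cell cycle control, treated with compound.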

[11] = NCI Yeast Anticancer Drug Screen. Data for the sgs1 strain (AID 173);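 note: 0% = growth of vehicle-only control cultures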; conditions: S. cerevisiae sgs1 mutant, active compounds read high
How it was run: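 Each compound was added to cultures of the altered yeast strain. Growth was recorded, and inhibition was derived by comparison with vehicle controls.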

[12] = NCI Yeast Anticancer Drug Screen. Data for the mlh1 rad18 strain (AID 175); conditions: S. cerevisiae mlh1 rad18 strain growth inhibition, active compounds read high
How it was run: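 Genetically defined yeast (DNA repair-deficient) exposed to compounds; growth inhibition determined relative to vehicle.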

[13] = NCI Yeast Anticancer Drug Screen. Data for the rad18 strain (AID 177); conditions: S. cerevisiae rad18 mutant growth inhibition, active compounds read high
How it was run: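 Vehicle-treated cultures served as the baseline for scoring compound-induced growth inhibition in DNA-repair-mutant yeast.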

[14] = at 5.0 µM (retest, dose inferred, filed as 0.5)
[15] = at 50.0 µM (retest, dose inferred, filed as 5.0)

Measured: growth inhibition

CC1=NN(C(=O)CC(=O)N(C(=O)c2ccccc2)c2ccc(Cl)cc2)C(=O)C1N=Nc1ccc([N+](=O)[O-])cc1 (stereo not given)
active: [3]; at 33.0 µM 74% | [3]; [15] 89% | [3]; at 50.0 µM 84.5% | [3]; at 100.0 µM 74% | [4]; at 50.0 µM 83.6% | [6]; at 33.0 µM 75% | [6]; at 100.0 µM 77% | [8]; at 50.0 µM 85% | [8]; at 100.0 µM 71% | [9]; at 33.0 µM 87% | [9]; at 100.0 µM 82% | [12]; [15] 75% | [12]; at 50.0 µM 81% | [13]; at 33.0 µM 85% | [13]; at 100.0 µM 84%
inactive: [1]; at 1.2 µM -43% | [1]; at 3.7 µM -1% | [1]; at 11.0 µM 10% | [1]; at 33.0 µM 26% | [1]; at 100.0 µM 37% | [2]; at 1.2 µM 6% | [2]; at 3.7 µM 26% | [2]; at 11.0 µM 39% | [2]; at 33.0 µM 41% | [2]; at 100.0 µM 32% | [3]; at 1.2 µM -3% | [3]; at 3.7 µM 8% | [3]; [14] 41% | [3]; at 11.0 µM 50% | [4]; at 1.2 µM -3% | [4]; at 3.7 µM 8% | [4]; [14] 8% | [4]; at 11.0 µM 41% | [4]; at 33.0 µM 67% | [4]; [15] 56% | [4]; at 100.0 µM 68% | [5]; at 1.2 µM -1% | [5]; at 3.7 µM 7% | [5]; at 11.0 µM 23% | [5]; at 33.0 µM 44% | [5]; at 100.0 µM 53% | [6]; at 1.2 µM -11% | [6]; at 3.7 µM 6% | [6]; at 11.0 µM 48% | [7]; [14] 63% | [7]; [15] 66% | [7]; at 50.0 µM 55.8% | [8]; at 1.2 µM -5% | [8]; at 3.7 µM -6% | [8]; [14] 4% | [8]; at 11.0 µM 30% | [8]; at 33.0 µM 63% | [8]; [15] 67% | [9]; at 1.2 µM -4% | [9]; at 3.7 µM 7% | [9]; at 11.0 µM 64% | [10]; at 1.2 µM 0% | [10]; at 3.7 µM 8% | [10]; at 11.0 µM 36% | [10]; at 33.0 µM 59% | [10]; at 100.0 µM 69% | [11]; at 1.2 µM 0% | [11]; at 3.7 µM 14% | [11]; at 11.0 µM 46% | [11]; at 33.0 µM 68% | [11]; at 100.0 µM 69% | [12]; [14] 24% | [13]; at 1.2 µM 4% | [13]; at 3.7 µM 11% | [13]; at 11.0 µM 62%
